Data: PubChem BioAssay (EPA / NIEHS)
More than one record can exist for a structure, and the calls need not agree. Active and inactive are the calls of the source. Rule for the calls: active = hit-call score of the fitted dose curve at least 0.9, where 1 is the maximum; inactive = score below 0.9.

read-out: Interleukin-8 (IL8), CXCL8 (gene 3576); test: BSK_SAg_IL8: BioMAP Diversity Plus: SAg Assay for Interleukin-8 (IL8) Biomarker Activity (AID 2283094); conditions: primary human HUVEC with PBMC; actives raise or lower the signal
Experimental: BSK_SAg is a cell-based, multiplexed-readout assay that uses umbilical vein endothelium and peripheral blood mononuclear cells, a human vascular primary cell co-culture, with measurements taken at 24 hours after chemical dosing in a 96-well plate.BSK_SAg_IL8 is an assay component measured in the BSK_SAg assay. It measures IL-8 antibody related to regulation of gene expression using ELISA technology.Data from the assay component BSK_SAg_IL8 was analyzed into 1 assay endpoint. This assay endpoint, BSK_SAg_IL8, was analyzed with bidirectional fitting relative to DMSO as the negative control and baseline of activity. Using a type of binding reporter, gain or loss-of-signal activity can be used to understand changes in the signaling as they relate to the gene CXCL8. Furthermore, this assay endpoint can be referred to as a primary readout, because this assay has produced multiple assay endpoints where this one serves a signaling function. To generalize the intended target to other relatable targets, this assay endpoint is annotated to the cytokine intended target family, where the subfamily is interleukins.
The levels of cell surface (or secreted, indicated by the prefix "s") biomarker endpoints were measured by ELISA. Overt cytotoxicity to cells in confluent adherent cultures (all systems other than the BT system) was assessed by measuring total protein levels using sulforhodamine B (SRB) staining in parallel cultures at the time of biomarker measurements, indicated as SRB endpoints. For proliferation assays for adherent cell types, individual cell types are cultured at sub-confluence and relative cell numbers quantified by SRB staining at time points optimized for each system (48 h: 3C and CASM3C systems; 72 h: BT and HDF3CGF systems; 96 h: SAg system). SRB was performed by staining cells with 0.1% SRB after fixation with 10% TCA and reading wells at 560 nm.Viability and proliferation of PBMC (T cells) was quantified by Alamar Blue reduction for the SAg and BT systems. For PBMC viability (referred to as PBMC Cytotoxicity within the assay endpoint names), cells were plated (75,000/well in a 96-well plate) and then chemical samples added for 1 h before addition of activators, SEB and TSST-1 (20 ng/mL final concentration each). Cells were incubated for 90 h. Then, Alamar Blue (20 uL/well) (Invitrogen, Cat DAL1100) was added for 6 h, and the plates were read with a fluorescence microplate reader at 546/580 nm (excitation/emission). For PBMC proliferation, cells were plated and activated as above but incubated for only 16 h prior to addition of Alamar Blue. Plates were read after 6 h.

Structure (SMILES) | outcome | AC50
Oc1cccc2cccnc12 | inactive | –
OCc1ccco1 | inactive | –
Cn1sc(Cl)cc1=O | – | 20 µM (active)
COP(=S)(OC)Oc1ccc(S(=O)(=O)N(C)C)cc1 | inactive | –
C=CC(=O)OCCCCCC(C)C | inactive | –
COP(=S)(OC)Oc1ccc(Sc2ccc(OP(=S)(OC)OC)cc2)cc1 | – | 9.59 µM (active)
O=C(O)C(F)(F)C(F)(F)C(F)(F)C(F)(F)C(F)(F)C(F)(F)F | inactive | –
C[C@@H]1C[C@@H]([C@H](O)CC2CC(=O)NC(=O)C2)C(=O)[C@@H](C)C1 | – | 1.4 µM (active)
CCC(C)(C)c1ccc(O)c(C(C)(C)CC)c1 | – | 9.58 µM (active)
O=[N+]([O-])c1ccc(O)c([N+](=O)[O-])c1 | inactive | –
CCOP(=S)(OCC)Oc1ccc(S(C)=O)cc1 (stereo not given) | inactive | –
COP(=S)(OC)Oc1c(Cl)cc(C)cc1Cl | inactive | –
CCCCC(CC)CO[N+](=O)[O-] (stereo not given) | inactive | –
CC1(C)Cc2cccc(O)c2O1 | inactive | –
CC(C)(C)c1cc(O)ccc1O | – | 7.38 µM (active)
BrCCBr | inactive | –
COP(=S)(OC)Oc1cc(Cl)c(Cl)cc1Cl | inactive | –
NC(=O)O | inactive | –
NC(=S)Nc1ccccc1 | inactive | –
Oc1ccc(-c2ccccc2)cc1 | inactive | –

Structure (SMILES) | outcome | AC50
O=C(O)CCC(F)(C(F)(F)F)C(F)(F)F | inactive | –
CC(=O)C(Cl)C(=O)N(C)C (stereo not given) | – | 14.1 µM (active)
CC(C)(OO)c1ccccc1 | inactive | –
O=c1[nH]c(=O)[nH]c(=O)[nH]1 | – | 32.6 µM (active)
CCOP(=S)(OCC)Oc1nc(Cl)c(Cl)cc1Cl | – | 20 µM (active)
CC(C)(c1ccccc1)c1ccc(O)c(C(C)(C)c2ccccc2)c1 | – | 11.4 µM (active)
O=C(Nc1ccc2[nH]ccc2c1)c1cc2cc(F)ccc2n1Cc1cccc(F)c1 | – | 6.87 µM (active)
O=C(OC1CCCCC1)c1ccccc1C(=O)OC1CCCCC1 | – | 20.9 µM (active)
COC(=O)c1sccc1S(=O)(=O)NC(=O)Nc1nc(C)nc(OC)n1 | inactive | –
Nc1cccc2ccccc12 | inactive | –
CCOP(=S)(OCC)SCCS(=O)(=O)CC | inactive | –
C(=NC1CCCCC1)=NC1CCCCC1 | – | 3.97 µM (active)
CC(=O)OC(c1ccccc1)C(Cl)(Cl)Cl (stereo not given) | inactive | 13.4 µM (active)
Nc1ncc([N+](=O)[O-])s1 | inactive | –
CCOP(=S)(OCC)SCSP(=S)(OCC)OCC | inactive | –
O=Cc1cccc(Oc2ccccc2)c1 | inactive | –
CN(C)N=O | inactive | –
O=[N+]([O-])c1ccc2c3c(cccc13)CC2 | inactive | –
CCCCCCCCC(=O)NCc1ccc(O)c(OC)c1 | inactive | –
